For one assay, the target named is FZD1. As to the kind of experiment: pooled miR-30 sensor sort-seq; sequence = guide strand. Conditions: shRNA.
TGTCATTACACACCACTCGGTC gave a sensor-assay potency score (higher = more potent) of -0.427.

On to TTGTCATTACACACCACTCGGT, for which the sensor-assay potency score (higher = more potent) was -0.649.

For the sequence TTGCTGGTCCAGAACTCTGGAA, the sensor-assay potency score (higher = more potent) was -1.24.

TTGCTGTTGGTGAGCCTCGTGT showed a sensor-assay potency score (higher = more potent) of -1.11.

Another assay addresses FZD4. Described as above. Conditions: shRNA.
As for TATCAGTGAACTCCTTGGCTGA, the sensor-assay potency score (higher = more potent) was -0.901.

TACAGTACTGAGAACACCCCAA: the sensor-assay potency score (higher = more potent) turned out to be 0.428.

TAACAGGCAATCACACACGTTG gave a sensor-assay potency score (higher = more potent) of -0.53.

Take TTGACTGAAAGACACATGCCGC: the sensor-assay potency score (higher = more potent) is -0.778.

The sequence TCTTTCTAACTTGTCTGTCTTT came in with a sensor-assay potency score (higher = more potent) of -0.962.

For TTGGTTTCCAACATAGCACAAG, the sensor-assay potency score (higher = more potent) is -0.766.

TCAGTCTTTCTAACTTGTCTGT displayed a sensor-assay potency score (higher = more potent) of -0.388.

TATTATAGCACATACTGAGAAA gave a sensor-assay potency score (higher = more potent) of -1.2.

As for TTTGCTATCTGAAAGACCCAGT, the sensor-assay potency score (higher = more potent) came to 0.327.

For TTTTAGTAGAATTTCCTCCAAA, the sensor-assay potency score (higher = more potent) is -0.591.

As for AACTTGTCTGTCTTTGTCCCAT, the sensor-assay potency score (higher = more potent) was 0.289.

The next assay has as its target FZD5. The description is as above. Conditions: shRNA.
In turn, TCCATGTCGATGAGGAAGGTGG gave a sensor-assay potency score (higher = more potent) of -1.25.

TCTCGCGGTAGTGCTGCTCGTA registered a sensor-assay potency score (higher = more potent) of -1.3.

Turning to TAGAGCATAGGAAGAAGCGCAG, the sensor-assay potency score (higher = more potent) was -0.267.

Regarding TTGATGACGCTGCGGATGCGGA, the sensor-assay potency score (higher = more potent) was -1.12.

With TAGAGCAGCGTGAAGATGCCGA, the sensor-assay potency score (higher = more potent) came out at 0.0125.

The sequence TTCCATGTCGATGAGGAAGGTG displayed a sensor-assay potency score (higher = more potent) of -0.703.

In turn, AGGAGCAGCAGCAACAGCGAGG returned a sensor-assay potency score (higher = more potent) of -2.13.

For TAGGAAGAAGCGCAGGTCCGGC, the sensor-assay potency score (higher = more potent) was -0.902.

Regarding TCCAGCTTGTCCGTCTTGGTGC, the sensor-assay potency score (higher = more potent) is -1.11.

Sequence TTCTCCAGCTTGTCCGTCTTGG had a sensor-assay potency score (higher = more potent) of -0.54.

TACTTGAGCATGAGCACCCAGT: the sensor-assay potency score (higher = more potent) is -0.921.

In turn, TAGCAGGCCACCACAATGCTGG returned a sensor-assay potency score (higher = more potent) of -0.787.

Another assay has as its target FZD8. The assay is described as above. Conditions: shRNA.
In turn, TACTTGAGCATGAAGACGGCGT displayed a sensor-assay potency score (higher = more potent) of 0.273.

With ATAATTAAGACATTTCTTGTTT, the sensor-assay potency score (higher = more potent) stood at 0.00747.

With TTCTTGTAGTCCTCTAGGCAGA, the sensor-assay potency score (higher = more potent) was -1.02.

Turning to TTGATGACCGAGCGGATGCGGA, the sensor-assay potency score (higher = more potent) was -1.04.

Take TGTTGCTTGATGACCGAGCGGA: the sensor-assay potency score (higher = more potent) is -0.353.

The sequence TGTAGGTGTAGTTGTAGCCGAT gave a sensor-assay potency score (higher = more potent) of -0.983.

Take TATCATGCTAATAGCAATCAAC: the sensor-assay potency score (higher = more potent) was -0.951.

With TTATATCTGTTCTTACAGGGGT, the sensor-assay potency score (higher = more potent) was -0.138.

Regarding TTTACTTAAGGCATTTGCCTGG, the sensor-assay potency score (higher = more potent) was found to be 0.501.

Regarding TTGTAGTCCATGCACAGCGTGT, the sensor-assay potency score (higher = more potent) was -1.01.

Sequence TAAGACACGGAGCTCGCCGTGC returned a sensor-assay potency score (higher = more potent) of -0.78.

As to TATATCTGTTCTTACAGGGGTA, the sensor-assay potency score (higher = more potent) was -0.151.

Source of the values: the OligoGym collection.
Also: reference of the scale not given here.
